In PubChem BioAssay (NCATS):
Values joined by “and” are separate entries in the source; they are usually repeats but may differ in a detail not shown here. Equal entries are not always repeated. Records with an inconclusive call do not appear. Active and inactive are the calls of the source. Calls come from the whole dose curve; as a rule, active = well fitted curve in the direction sought with a large enough effect; inconclusive = small, poorly fitted or top-dose-only effect, or another doubt; inactive = no such curve, though single readings can be large; an effect the other way counts as inactive or inconclusive.

Tested on: not listed separately
Assay: qHTS Assay for Lipid Storage Modulators (AID 1519)
Details: Drosophila S3 cells, BODIPY lipid droplet/cell ratio, laser cytometry; measured here: cell count channel max response; cells loaded with oleic acid
Summary of the method: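 Cells seeded at 5,000 per well were treated with compounds over a concentration series and loaded with oleic acid (400 uM, as added). Lipid droplet fluorescence (488 nm excitation, 500-530 nm channel) was read by laser-scanning cytometry and normalized to 20 uM Triacsin C.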

Structure (SMILES)	max response
CC(C)(C(=O)O)c1ccc(C(O)CCCN2CCC(C(O)(c3ccccc3)c3ccccc3)CC2)cc1 (centres undefined)	23% and -17.7%
Cc1ccc(C(C)C)cc2c(C)ccc1-2	18.3%
NCC(=O)CCC(=O)O	6.63%
O=C(O)c1ccccc1O	11.4%
CCN(CC)CCOC(=O)C1(C2CCCCC2)CCCCC1	0.165% and 5.59% and 10.8%
CC(CN(C)C)CN1c2ccccc2CCc2ccccc21 (centres undefined)	-4.41% and -13%
CCOc1ccc2ccccc2c1C(=O)N[C@@H]1C(=O)N2[C@@H]1SC(C)(C)[C@@H]2C(=O)O	-15.7%
COc1ccc2c(c1)C(=O)N(CCc1ccc(S(=O)(=O)NC(=O)NC3CCCCC3)cc1)C(=O)C2(C)C	-22.2%
O=c1cc[nH]c(=S)[nH]1	11.5%
CN1CCOC(c2ccccc2)c2ccccc2C1 (centres undefined)	13.7%
CC1(C)OC(=O)NC1=O	-12%
OCc1cc(C(O)CNCCCCCCOCCCCc2ccccc2)ccc1O (centres undefined)	12.8%
OCC(O)CN1CCN(c2ccccc2)CC1 (centres undefined)	18.2%
CN1CCN(C2Cc3ccccc3Sc3ccc(Cl)cc32)CC1 (centres undefined)	-11.4%
CC(CN1c2ccccc2Sc2ccccc21)N(C)C (centres undefined)	24.2% and 6.53%
COc1ccc(Cl)cc1C(=O)NCCc1ccc(S(=O)(=O)NC(=O)NC2CCCCC2)cc1	8.8% and 2.97% and -31.1%
CC(C)(C)c1onc(OCP(=O)(O)O)c1CC(N)C(=O)O (centres undefined)	-37.6%
C=Cc1c(C)c2cc3[nH]c(cc4nc(cc5nc(cc1[nH]2)C(C)=C5CCC(=O)O)C(CCC(=O)O)=C4C)c(C)c3C=C	1.69%
N=c1c[n+](N2CCOCC2)[n-]o1	25.9%
O=c1cc(CO)occ1O	23.1%
C[C@H](N)[C@H](O)c1cccc(O)c1	15.1%
CCCCN1CCCC[C@H]1C(=O)Nc1c(C)cccc1C	8.59%

Same assay, conditions: Drosophila S3 cells, BODIPY lipid droplet/cell ratio, laser cytometry; measured here: lipid channel max response; cells loaded with oleic acid

Structure (SMILES)	max response
CC(C)(C(=O)O)c1ccc(C(O)CCCN2CCC(C(O)(c3ccccc3)c3ccccc3)CC2)cc1 (centres undefined)	28% and -18.6%
Cc1ccc(C(C)C)cc2c(C)ccc1-2	26.1%
NCC(=O)CCC(=O)O	10.2%
O=C(O)c1ccccc1O	27.4%
CCN(CC)CCOC(=O)C1(C2CCCCC2)CCCCC1	-2.15% and 9.9% and 9.37%
CC(CN(C)C)CN1c2ccccc2CCc2ccccc21 (centres undefined)	4.99% and -13.2%
CCOc1ccc2ccccc2c1C(=O)N[C@@H]1C(=O)N2[C@@H]1SC(C)(C)[C@@H]2C(=O)O	-15.1%
COc1ccc2c(c1)C(=O)N(CCc1ccc(S(=O)(=O)NC(=O)NC3CCCCC3)cc1)C(=O)C2(C)C	-23.3%
O=c1cc[nH]c(=S)[nH]1	29.2%
CN1CCOC(c2ccccc2)c2ccccc2C1 (centres undefined)	26.3%
CC1(C)OC(=O)NC1=O	-11.9%
OCc1cc(C(O)CNCCCCCCOCCCCc2ccccc2)ccc1O (centres undefined)	10.1%
OCC(O)CN1CCN(c2ccccc2)CC1 (centres undefined)	35.4%
CN1CCN(C2Cc3ccccc3Sc3ccc(Cl)cc32)CC1 (centres undefined)	-9.31%
CC(CN1c2ccccc2Sc2ccccc21)N(C)C (centres undefined)	44.6% and 8.19%
COc1ccc(Cl)cc1C(=O)NCCc1ccc(S(=O)(=O)NC(=O)NC2CCCCC2)cc1	12.4% and 18.9% and -32.5%
CC(C)(C)c1onc(OCP(=O)(O)O)c1CC(N)C(=O)O (centres undefined)	-40.1%
C=Cc1c(C)c2cc3[nH]c(cc4nc(cc5nc(cc1[nH]2)C(C)=C5CCC(=O)O)C(CCC(=O)O)=C4C)c(C)c3C=C	21.3%
N=c1c[n+](N2CCOCC2)[n-]o1	27.5%
O=c1cc(CO)occ1O	26.9%
C[C@H](N)[C@H](O)c1cccc(O)c1	15%
CCCCN1CCCC[C@H]1C(=O)Nc1c(C)cccc1C	9.64%

Biological target: DNA repair nuclease/redox regulator APEX1 (Homo sapiens) (UniProt P27695)
Sequence (P27695 whole entry, looked up): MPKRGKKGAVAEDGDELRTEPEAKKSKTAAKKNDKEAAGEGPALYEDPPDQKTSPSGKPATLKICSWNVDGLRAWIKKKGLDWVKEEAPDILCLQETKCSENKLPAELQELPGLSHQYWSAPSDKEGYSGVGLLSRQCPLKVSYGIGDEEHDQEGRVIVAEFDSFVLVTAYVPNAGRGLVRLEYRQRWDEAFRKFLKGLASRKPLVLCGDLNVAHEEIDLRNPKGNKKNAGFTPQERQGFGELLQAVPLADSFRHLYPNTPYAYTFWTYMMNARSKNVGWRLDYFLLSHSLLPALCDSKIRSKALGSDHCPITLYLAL
Assay: qHTS Validation Assay for Inhibitors of the Human Apurinic/apyrimidinic Endonuclease 1 (APE1) (AID 1705; note: potency is the fitted concentration of half-maximal effect)
Details: purified APE1 endonuclease activity, fluorescence, titration; series mostly up to 57.1 µM
Summary of the method: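 qHTS, 1536-well. APE1 + cpd 15 min RT → 50 nM TAMRA/BHQ-2 THF-abasic dsDNA substrate → kinetic fluorescence, 3 reads/60 s; delta(read3−read1) = reaction progress. No-enzyme buffer = negative control.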

Structure (SMILES)	Potency
CNCC(O)c1ccc(O)c(O)c1 (centres undefined)	inactive
CCN(CC)CCNC(=O)c1cc(Cl)c(N)cc1OC	inactive
CCN(CC)CCOC(=O)C1(C2CCCCC2)CCCCC1	inactive
CC(CN(C)C)CN1c2ccccc2CCc2ccccc21 (centres undefined)	inactive
CCCCCCCCCCCCCCCC(=O)NCCO	inactive
OCc1cc(C(O)CNCCCCCCOCCCCc2ccccc2)ccc1O (centres undefined)	inactive
CC1=C(CC(=O)O)c2cc(F)ccc2/C1=C\c1ccc(S(C)(=O)=O)cc1	inactive
CN1CCN(C2Cc3ccccc3Sc3ccc(Cl)cc32)CC1 (centres undefined)	inactive
CC(CN1c2ccccc2Sc2ccccc21)N(C)C (centres undefined)	inactive
COC(=O)C1=C(C)NC(C)=C(C(=O)OC)C1c1ccccc1[N+](=O)[O-]	inactive
COc1ccc(Cl)cc1C(=O)NCCc1ccc(S(=O)(=O)NC(=O)NC2CCCCC2)cc1	inactive
CC(C)(C)c1onc(OCP(=O)(O)O)c1CC(N)C(=O)O (centres undefined)	inactive
C=Cc1c(C)c2cc3[nH]c(cc4nc(cc5nc(cc1[nH]2)C(C)=C5CCC(=O)O)C(CCC(=O)O)=C4C)c(C)c3C=C	5.01 µM (active)
O=C1N=C(O)CN1/N=C/c1ccc(-c2ccc([N+](=O)[O-])cc2)o1	inactive

Tested on: not listed separately
Assay: Counterscreen for APE1 Inhibitors: Fluorescent Dye Displacement Validation Assay (AID 1707); note: potency is the fitted concentration of half-maximal effect
Details: fluorescent dye displacement from DNA; series mostly up to 57.1 µM
Summary of the method: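 Assay buffer: Tris-HCl pH7.5 with 50mM NaCl, 2 mM MgCl2, 0.01% Tween-20. Dye 250 nM, duplex 50 nM final. Readout: decrease in ThO endpoint fluorescence, 480 nm excitation, 540 nm emission.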

Structure (SMILES)	Potency
CC(C)(C(=O)O)c1ccc(C(O)CCCN2CCC(C(O)(c3ccccc3)c3ccccc3)CC2)cc1 (centres undefined)	inactive
CNCC(O)c1ccc(O)c(O)c1 (centres undefined)	inactive
CCN(CC)CCNC(=O)c1cc(Cl)c(N)cc1OC	inactive
CNCCC(Oc1ccc(C(F)(F)F)cc1)c1ccccc1 (centres undefined)	inactive
CCN(CC)CCOC(=O)C1(C2CCCCC2)CCCCC1	inactive
CC(CN(C)C)CN1c2ccccc2CCc2ccccc21 (centres undefined)	inactive
CCCCCCCCCCCCCCCC(=O)NCCO	inactive
OCc1cc(C(O)CNCCCCCCOCCCCc2ccccc2)ccc1O (centres undefined)	inactive
CC1=C(CC(=O)O)c2cc(F)ccc2/C1=C\c1ccc(S(C)(=O)=O)cc1	inactive
CN1CCN(C2Cc3ccccc3Sc3ccc(Cl)cc32)CC1 (centres undefined)	inactive
CC(CN1c2ccccc2Sc2ccccc21)N(C)C (centres undefined)	inactive
COC(=O)C1=C(C)NC(C)=C(C(=O)OC)C1c1ccccc1[N+](=O)[O-]	inactive
COc1ccc(Cl)cc1C(=O)NCCc1ccc(S(=O)(=O)NC(=O)NC2CCCCC2)cc1	inactive
CC(C)(C)c1onc(OCP(=O)(O)O)c1CC(N)C(=O)O (centres undefined)	inactive
C=Cc1c(C)c2cc3[nH]c(cc4nc(cc5nc(cc1[nH]2)C(C)=C5CCC(=O)O)C(CCC(=O)O)=C4C)c(C)c3C=C	7.94 µM (active)
N=c1c[n+](N2CCOCC2)[n-]o1	inactive
